Assay outcomes from PubChem BioAssay.
Cav32 inh: Cav3.2 calcium influx blockers – cell-based, Fluo-4 calcium fluorescence, FDSS, MLSMR library, primary screen. Cav3.2-expressing cells; hits give low values. B-score at 10 µM. Voltage-dependent T-type calcium channel subunit alpha-1H (Homo sapiens), O95180. 100,000 compounds, 4% hits;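 active = single-dose well whose peak fluorescence ratio is a statistical outlier from its plate by either plate-standardised score or position-corrected B-score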
D1 allo mod: D1 CRE-luciferase signal change, two-sided – cell-based, HEK293 D1, dopamine EC30, D1 allosteric modulator project, primary screen; D(1A) dopamine receptor (Homo sapiens), P21728; dopamine EC30 potentiation; actives deviate in either direction; B-score at 10 µM; 58,000 compounds, 5.9% hits;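 active = luminescence count or its row- and column-corrected plate score outside the 99.7% band of the plate's sample wells, on either side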
PostGolgi ctrl: growth inhibition of yeast control strain, primary screen, counter-screen for post-Golgi transport modulator project; AID 738, 2007; efflux-deficient yeast background strain, growth absorbance A615, 16 h; 98,000 compounds, 5% hits; inhibition, % at 10 µM
PLAP act: PLAP enzyme activators, biochemical, luminescence, HTS. Alkaline phosphatase, placental type (Homo sapiens), P05187. purified PLAP enzyme, luminescent substrate read-out; hits give high values. activation fold at 20 µM. 96,000 compounds, 1.2% hits. AID 696, 2007; in the data active = activation fold above about 2
DAT uptake mod: changed hDAT dopamine uptake under cocaine IC80, either direction, primary screen, cocaine antagonist project, cell-based, LLC-PK1 hDAT, [14C]-dopamine uptake, MLSMR; AID 449768, 2010; Sodium-dependent dopamine transporter (Homo sapiens), Q01959; B-score at 10 µM; 110,000 compounds, 1.3% hits; LLC-PK1 hDAT cells, [14C]-dopamine uptake with cocaine IC80; actives deviate in either direction;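 active = Z score or B-score, a plate-position-corrected score, falls beyond the plate's 99.7% confidence bounds, in either direction; inactive = both scores lie inside the 99.7% bounds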;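 also: scored against the spread of the other compound wells on the same plate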
PostGolgi yeast: phenotypic screen on post-Golgi transport, primary screen. post-Golgi transport phenotypic cell assay. inhibition, % at 10 µM. 98,000 compounds, 0.9% hits. AID 739, 2007;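 also: yeast cells grown in 1536-well plates; yeast grown about 18 h at 30C before absorbance read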
Active calls of the source: *; / = not tested or not shown. Compounds with a hit are over-represented: about 12% of the library has one in this group of screens. Rule as the data show it, unless noted: active = inhibition above about 30%; inactive = the rest.

SMILES	Cav32 inh	D1 allo mod	PostGolgi ctrl	PLAP act	DAT uptake mod	PostGolgi yeast
CC(=O)c1cccc(NC(=O)COc2ccc(S(=O)(=O)N3CCCCC3)cc2)c1	/	0.58	8	0.8	0.24	21
COc1ccccc1N1CCN(C(=O)c2ccc3nc(-c4ccco4)c(-c4ccco4)nc3c2)CC1	-6.2*	2.2	/	/	0.41	/
COc1ccc(Cn2nnnc2CN2CCC(c3nc4ccccc4s3)CC2)cc1	-0.16	/	26	1.4	-0.15	5
O=C(CN1CCc2ccccc2C1)Nc1ccc(Br)cc1	-4.1*	/	0	0.8	-0.45	-7
Cc1ccc(C(=O)CC2(O)C(=O)N(Cc3ccccc3Cl)c3ccccc32)o1 (stereo not drawn)	-5.6*	-0.34	0	0.9	-2.1	0
O=C(C1CCCN(S(=O)(=O)c2cccnc2)C1)N1CCn2c1nc1ccccc12 (stereo not drawn)	1.6	0.079	7	1.5	1.5	0
CNC(=S)N1C2CCC1CC(NC(=O)NC13CC4CC(CC(C4)C1)C3)C2 (stereo not drawn)	-0.13	/	5	1.2	-0.54	9
Cc1cc(Br)ccc1NC(=O)CNC(=O)CN(C)Cc1nc2ccccc2c(=O)[nH]1	-0.094	-0.74	-6	/	-0.0085	1
Cc1ccc2oc(-c3cccc(NC(=S)NC(=O)/C=C/c4ccco4)c3)nc2c1	/	/	-5	1	-0.53	-6
CCOc1ccc(C(=O)/C=C/c2cn(CN3CCN(C)CC3)c3ccccc23)cc1	-0.61	/	32*	1.2	0.062	-2
O=C1c2[nH]nc(-c3ccccc3O)c2C(c2cccc(Cl)c2)N1Cc1ccco1 (stereo not drawn)	-4.3*	/	26	1.2	-0.78	-7
Cc1ccccc1N1C(=O)c2cccc3c(N(C)CCO)ccc(c23)C1=O	-4.3*	2.1	11	0.7	-0.086	-2
O=C(CSc1nnc(C2COc3ccccc3O2)o1)N1CCOCC1 (stereo not drawn)	-0.15	-0.77	1	1.1	-1.3	1
Cc1nn(-c2ccccc2)c2[nH]c(=O)c(CNCc3ccc4c(c3)OCO4)cc12	1.7	-0.057	-12	1.6	0.73	13
CCOC(=O)C(NC(C)=O)(N1CCOCC1)C(F)(F)F (stereo not drawn)	-2.3	0.3	0	0.9	1.8*	5
O=c1cc(N2CCN(c3ccc(F)cc3)CC2)[nH]c(=O)n1Cc1ccc(F)cc1	-8.8*	/	21	0.9	1.2	5
CCOC(=O)C1CCCN(S(=O)(=O)c2cc(OCC(N)=O)c(C)cc2Cl)C1 (stereo not drawn)	0.78	0.12	33*	1.5	-0.56	-1
Cc1cc(Nc2ccccc2)nc(N2CCOCC2)n1	-0.85	/	5	1	2.2	5
COc1cccc2sc(Nc3nnc(-c4ccc(F)cc4)o3)nc12	-4.2	/	-1	2.4*	-2.4	3
O=[N+]([O-])c1ccc(S(=O)(=O)NCCc2cn3ccccc3n2)cc1	-0.056	/	/	/	0.042	/
Cc1ccc(CNC(=O)C(Cc2ccccc2)NS(=O)(=O)c2cccs2)cc1 (stereo not drawn)	-1.6	/	10	0.9	-0.16	-1
CCOC(=O)Cn1nc(C)n(-c2ccc(C(C)C)cc2)c1=O	0.53	/	-5	1	0.0091	1
COc1ccc(CCN(Cc2cccs2)S(=O)(=O)c2ccc(-n3cnnn3)c(OC)c2)cc1OC	-0.029	/	-4	1	-0.73	25
O=C(Nc1ccccc1C(=O)N1CCOCC1)c1ccncc1	0.81	-0.06	11	1	-0.51	-4
Cc1ccc(S(=O)(=O)N(CC(=O)N2CCC(C)CC2)Cc2ccccc2F)cc1	-2.5	/	37*	1.8	-0.59	-5
SMILES	Cav32 inh	D1 allo mod	PostGolgi ctrl	PLAP act	DAT uptake mod	PostGolgi yeast
Cc1ccc(C(=O)Nc2ccc(S(=O)(=O)N3CCc4ccccc43)cc2)o1	-1.7	-0.014	24	0.8	0.82	7
Cc1ccc(N2CC(C(=O)Nc3ccc(S(=O)(=O)N4CCCC4)cc3)CC2=O)cc1 (stereo not drawn)	-0.77	-0.14	15	0.9	1.2	-8
Cc1onc(-c2c(F)cccc2Cl)c1C(=O)Nc1ccc(S(=O)(=O)Nc2ncccn2)cc1	-0.13	0.06	-1	0.9	1.3	1
CC1CCCCN1S(=O)(=O)c1ccc(C(=O)Nc2nnc(-c3ccccc3Cl)o2)cc1 (stereo not drawn)	/	2.5	2	1.6	1.4	5
O=C1CCCC2=C1C1(CCCCC1)N=C(Nc1nc3ccccc3s1)N2	0.0085	0.32	33*	0.9	-0.18	2
O=C1c2[nH]nc(-c3ccccc3O)c2C(c2ccc(F)cc2)N1Cc1ccco1 (stereo not drawn)	-4.5*	/	15	2.4*	-0.5	-3
COc1ccc2c(=O)c(-c3nc(C)cs3)coc2c1	-0.065	-5.9*	4	1.2	0.027	-8
Cc1ccc(-c2[nH]nc(N)c2N=Nc2ccccc2C)cc1	0.88	/	63*	1	0.17	54*
COc1ccccc1NC(=O)c1nnn(Cc2ccccc2)c1NC(=O)C(F)(F)F	-7.7*	/	7	0.9	0.15	-8
COc1ccc(N2CCN(C(=O)CCNS(=O)(=O)c3ccc(Br)s3)CC2)cc1	-3.6	-0.16	3	1.5	-0.049	84*
O=C(NC1CCCC1)c1noc2c1CCCCC2	1.4	/	11	1	0.0038	-2
COc1ccccc1NC(=O)N(CCN(C)C)Cc1cc2cc(C)ccc2[nH]c1=O	0.19	-0.88	-2	2*	0.88	2
Cc1cc(C(=O)CN2C(=O)NC(C)(c3cccc(Br)c3)C2=O)c(C)n1Cc1ccco1 (stereo not drawn)	/	0.76	3	1.4	0.2	-1
O=C(COc1ccccc1)NC(NC(=S)Nc1ccccc1O)C(Cl)(Cl)Cl (stereo not drawn)	-7.9*	/	2	1.1	-3.7*	-2
Cc1oc(-c2ccc(Cl)cc2)nc1CN1CCC(C(=O)NCc2cccs2)CC1	-7.5*	/	4	1.8	0.66	-1
c1ccc(COc2ccc(OCCn3cncn3)cc2)cc1	-0.49	/	3	0.9	0.38	-1
O=[N+]([O-])c1ccc(NCCCNS(=O)(=O)c2ccc(Cl)cc2)c(Cl)c1	/	/	72*	0.7	/	36*
COC(=O)CN1C2(C#N)CCCCC2CC2CCCCC21C#N (stereo not drawn)	0.84	/	-1	1.2	1.3	5
Cc1cccc(Nc2nc(N)nc(CN3CCN(c4ccccc4F)CC3)n2)c1	-4.9*	1.7	/	/	/	/
CCCN1Cc2cccc(C(=O)NCc3ccccc3OC)c2C1=O	0.15	/	7	1	2.2	-2
O=C(NC1CCCC1)c1cccnc1N1CCCCCC1	0.6	-0.017	0	1	0.0004	-1
CCOC(=O)c1ccc(N2C(=O)C(O)=C(C(C)=O)C2c2ccccn2)cc1 (stereo not drawn)	0.13	-0.31	-6	1.3	-0.52	-1
